# Data published in the supplement of paper PMC3334620.
# Over roughly 33,000 sequences, “E-score (-0.5 to 0.5)” has its median near -0.021; the highest 2% begin near 0.32. What follows is part of a selection rich in the highest values, with near analogues and random picks from the rest.
# Target: T1, Zap1 (UniProt P47043)
# T1 sequence: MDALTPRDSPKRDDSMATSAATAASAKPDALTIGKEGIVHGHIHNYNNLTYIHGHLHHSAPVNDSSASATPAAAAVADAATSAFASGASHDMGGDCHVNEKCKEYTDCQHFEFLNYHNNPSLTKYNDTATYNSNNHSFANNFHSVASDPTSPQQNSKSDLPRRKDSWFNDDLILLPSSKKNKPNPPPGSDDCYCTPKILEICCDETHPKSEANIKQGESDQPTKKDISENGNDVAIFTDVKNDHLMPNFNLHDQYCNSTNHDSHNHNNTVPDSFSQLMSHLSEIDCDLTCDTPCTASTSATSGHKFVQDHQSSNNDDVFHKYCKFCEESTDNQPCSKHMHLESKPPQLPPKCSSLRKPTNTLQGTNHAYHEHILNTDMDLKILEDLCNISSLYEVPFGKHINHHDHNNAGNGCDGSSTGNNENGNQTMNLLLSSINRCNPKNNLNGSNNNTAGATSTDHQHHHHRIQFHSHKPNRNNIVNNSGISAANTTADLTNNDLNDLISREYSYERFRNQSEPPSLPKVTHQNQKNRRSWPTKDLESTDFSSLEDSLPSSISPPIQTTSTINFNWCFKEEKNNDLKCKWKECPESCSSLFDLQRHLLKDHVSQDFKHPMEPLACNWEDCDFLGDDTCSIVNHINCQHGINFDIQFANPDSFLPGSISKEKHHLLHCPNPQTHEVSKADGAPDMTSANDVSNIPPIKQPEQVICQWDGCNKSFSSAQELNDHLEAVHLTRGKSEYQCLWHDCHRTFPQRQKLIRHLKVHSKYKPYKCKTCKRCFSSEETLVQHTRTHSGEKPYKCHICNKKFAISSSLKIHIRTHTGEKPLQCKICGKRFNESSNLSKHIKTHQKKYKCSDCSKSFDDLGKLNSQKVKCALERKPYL
# Experiment: PBM E-score (8-mer binding enrichment) (E-score (-0.5 to 0.5)); higher = stronger / more preferred TF binding
# Settings: protein concentration: 200 nM; construct: GST-full length
# Description: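 Universal 'all 10-mer' protein binding microarrays (Agilent AMADID 015681) probed with GST-tagged S. cerevisiae TFs (full-length or DBD) made by in vitro transcription/translation (PURExpress), about 100-200 nM. Bound TF was detected with fluorescent anti-GST. Each ungapped 8-mer (which stands for itself and its reverse complement) is scored by the PBM enrichment score (E-score), a modified Wilcoxon-Mann-Whitney statistic from -0.5 to +0.5, computed with the Universal PBM Analysis Suite. Scale: above 0.35 generally sequence-specific binding.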
row,Sequence,PBM E-score
1,CTTTAACC,0.405
2,CACTGCGC,-0.192
3,CCGCCCAC,0.0267
4,AAGGTTCT,0.327
5,CTTGAGCC,-0.111
6,AGAAGTCT,-0.257
7,GATGGTGA,-0.0368
8,CCCTTTAA,0.286
9,CCTTAAGC,0.0365
10,AAGGTCAT,0.444
11,GGTTGTGA,0.374
12,ATGGGGGG,-0.045
13,AGGGGGTG,-0.204
14,CATAACGG,-0.0515
15,CGGGCCAC,0.125
16,ACGGTAAT,0.139
17,GTAGGGTA,0.429
18,CCAACCCC,0.224
19,AGATAACG,0.0406
20,CCTGCAAG,-0.043
21,CGGTATAA,0.0772
22,GCTGGTCA,0.0223
23,AAACTTAT,0.19
24,GCCACCTA,-0.103
25,AGTTATCA,0.186

row,Sequence,PBM E-score
1,ACACTCAA,0.139
2,CAACCAAA,0.213
3,AACCTCGT,0.322
4,ATCATCGC,-0.0946
5,AACCCTAC,0.357
6,AGATAACT,-0.118
7,AAACCCCT,0.188
8,CTCAGGCA,-0.158
9,CCGTCCTC,-0.191
10,CTTACAAA,0.0824
11,ACCGCACT,0.109
12,ACAGGTTC,-0.12
13,ACCTTTTA,0.411
14,ATGGGTAA,0.242
15,CAGTACTA,0.164
16,CCGAGACC,0.197
17,ACGATGGA,0.00241
18,AACGAATA,-0.00355
19,CAGATACA,0.0912
20,CGTTGGTC,-0.0765
21,GGTAGCAA,0.0702
22,ATGGGTCA,0.359
23,TATTAGGA,0.0916
24,CGGTACAC,0.0303
25,GAGGTAAC,0.365

row,Sequence,PBM E-score
1,CTTGTGAC,0.0651
2,CTTGGCGC,0.0977
3,CAGGTCAG,0.0791
4,ACTGGGAG,-0.25
5,ATGGCCAT,0.332
6,CGTTAAGA,-0.0174
7,CACCTTTA,0.118
8,ACCCCTAA,0.278
9,ACTCATGC,-0.147
10,ATGGTATC,0.183
11,AGAGGCCC,-0.108
12,ACACCCTC,0.312
13,ACACCCTA,0.335
14,CTTAACCC,0.387
15,GCCACACA,-0.0586
16,AACTAACA,0.153
17,CCAAAAGG,0.337
18,ATTTTCTA,0.122
19,CGAACCTA,0.00467
20,CATATATA,0.13
21,AAGCACAA,0.154
22,GTGCTGAA,-0.117
23,AAGGTTCC,0.317
24,ATCGAACG,-0.183
25,GTCGAGCA,-0.236

row,Sequence,PBM E-score
1,ATTAGAAA,0.0663
2,CACCCTTA,0.269
3,GGCAGACC,-0.192
4,CCAGCACA,-0.00996
5,TATCCGGA,0.0937
6,ACAGGTTA,0.398
7,CAGCGACA,-0.0507
8,CCTCAATC,0.158
9,GCATCCAA,-0.203
10,ACCGCAAC,0.341
11,GCAGCACA,-0.0816
12,AACAACCG,0.1
13,GGTCGCGA,0.32
14,AAACCCCA,0.261
15,CTTAACCA,0.376
16,CGGGGTAA,0.299
17,ATCCCTCA,-0.0235
18,AGTTATAC,0.104
19,CCCCTAAG,0.158
20,AGAGAATC,-0.152
21,GCATTAGC,-0.151
22,CTGGTGAC,-0.0173
23,ACCTTTCC,0.107
24,AGATCGCT,-0.204
25,GACTTAGC,-0.317

row,Sequence,PBM E-score
1,GAAGGTAA,0.319
2,GATCAACC,-0.0383
3,ACCATAAA,0.384
4,CAGCTCAA,-0.0501
5,CGGTTTAA,0.0515
6,AGAACCAA,0.148
7,CTTTGCGC,-0.0424
8,CAGGGTCG,0.275
9,CTGGTACC,0.286
10,AAACCAAA,0.254
11,ACCCTAAG,0.457
12,GGGTGACA,0.252
13,AACCCAAG,0.346
14,AATAGGGT,0.374
15,GAGCTGAC,0.122
16,CGTACGAC,-0.126
17,AGGTCAAC,0.118
18,AACCTTTG,0.377
19,ACCCCCTG,-0.07
20,AAGGGTGG,0.19
21,GCGGGTCA,0.367
22,GCCCTATA,-0.144
23,GCAGGGAA,-0.0199
24,GCTGTGGA,-0.0748
25,AAAAGGTG,0.173

row,Sequence,PBM E-score
1,AAACCGGA,0.00487
2,AAAGGTAA,0.361
3,CGGGTCCC,-0.116
4,ACTGGTTC,0.0663
5,CTATATAA,0.24
6,TGAACCCA,0.242
7,CGATAACA,0.131
8,CATCCAGC,-0.108
9,CGAGGTCA,0.357
10,ATTGGCGG,-0.0834
11,ACTGCTAT,-0.0537
12,AACCCCCT,-0.187
13,GGTTAAAC,0.356
14,AGTGGTTG,0.312
15,AGTCTTAG,-0.182
16,AGTAGTCA,-0.276
17,AACCACTC,0.289
18,AATCACAC,0.0533
19,ACGGTTAT,0.414
20,CATTAACG,0.0999
21,ATGAGAGA,-0.0163
22,ATACTCTA,-0.0192
23,GGAGGTAA,0.289
24,AATAACGC,-0.0593
25,AACCCCTT,0.38

row,Sequence,PBM E-score
1,AAGTTGTA,0.112
2,CATGCTGG,-0.0654
3,AACCTCGC,0.295
4,CCTCTAAG,0.139
5,ACCTTAAG,0.269
6,TTATCAAA,0.2
7,CGAAGCAG,-0.165
8,GCGGGTCC,-0.0967
9,CTTACCAA,0.0782
10,GCGTTACC,0.0732
11,CCAGGCCG,-0.0809
12,CCTAGCAA,0.0808
13,AGGAACCC,0.104
14,ACTATGGA,-0.0878
15,GTGACCAC,0.344
16,ACGGTTGC,0.117
17,GACCTTTA,0.401
18,CAAGGGCA,-0.182
19,ACACGCTA,-0.194
20,CCGCCCCC,-0.343
21,CAGACAGG,-0.0636
22,ATTAACAG,-0.102
